Test results reported in the supplement of paper PMC11018630.
Where a name gives a salt, the structure may show the parent alone. ± gives the standard deviation of the averaged measurements. Over roughly 1,100 compounds, “day of extracellular matrix detachment from plate” has its median near 16; the lowest 2% begin near 10. The full list was thinned out, with the lowest values kept by preference.

System: RDEB dermal fibroblasts EB71
Experiment: day of extracellular matrix detachment from plate (days); higher = delayed detachment (less fibrotic matrix)
Conditions: compound concentration: 10 uM

SMILES | day of extracellular matrix detachment from plate
O=c1ccc2ccc(OCCCCN3CCN(c4cccc5sccc45)CC3)cc2[nH]1 [Brexpiprazole] | 17
CC(C)[C@H](N)C(=O)OCCOCn1cnc2c(=O)nc(N)[nH]c21 [Valaciclovir HCl] | 15.7 ± 6.3
OCCOc1ccc(/C(=C(/CCCl)c2ccccc2)c2ccccc2)cc1 [Ospemifene] | 13
Cc1ccc(C(=O)C(C)CN2CCCCC2)cc1 (configuration not stated) [Tolperisone HCl] | 13
CCCCN1CCCCC1C(=O)Nc1c(C)cccc1C (configuration not stated) [Bupivacaine HCl] | 19.3 ± 6.3
CO[C@H]1C[C@@H]2CC[C@@H](C)[C@@](O)(O2)C(=O)C(=O)N2CCCC[C@H]2C(=O)O[C@H]([C@H](C)C[C@@H]2CC[C@@H](OCCO)[C@H](OC)C2)CC(=O)[C@H](C)/C=C(\C)[C@@H](O)[C@@H](OC)C(=O)[C@H](C)C[C@H](C)/C=C/C=C/C=C/1C [Everolimus (RAD001)] | 25
CC[C@H]1[C@@H](O)[C@@H]2[C@H](CC[C@]3(C)[C@@H]([C@H](C)CCC(=O)O)CC[C@@H]23)[C@@]2(C)CC[C@@H](O)C[C@@H]12 [Obeticholic Acid] | 16.3 ± 1.1
C#C[C@]1(O)CC[C@H]2[C@@H]3CCC4=CCCC[C@@H]4[C@H]3C(=C)C[C@@]21CC [Desogestrel] | 17
Cc1cc(C#N)cc(C)c1Oc1nc(Nc2ccc(C#N)cc2)nc(N)c1Br [Etravirine (TMC125)] | 18
C=C(c1ccc(C(=O)O)cc1)c1cc2c(cc1C)C(C)(C)CCC2(C)C [Bexarotene] | 9
CC1(C)CCC(C)(C)c2cc(NC(=O)c3ccc(C(=O)O)cc3)ccc21 [Tamibarotene] | 19
Cc1ccc([C@@H]2O[C@H](CO)[C@@H](O)[C@H](O)[C@H]2O)cc1Cc1ccc(-c2ccc(F)cc2)s1 [Canagliflozin] | 18
Oc1cc(O)c(Cl)cn1 [Gimeracil] | 12
O=C(O)c1cc(/N=N/c2ccc(O)c(C(=O)O)c2)ccc1O [Olsalazine Sodium] | 17.3 ± 2.9
CC(C)NC[C@H](O)COc1ccc(CCOCC2CC2)cc1 [Levobetaxolol HCl] | 16 ± 3.5
C[C@]12CC[C@H](O)CC1=CC[C@@H]1[C@@H]2CC[C@]2(C)C(n3cnc4ccccc43)=CC[C@@H]12 [Galeterone] | 20 ± 1.7
CCOC(=O)CC(=O)N1CCSC1COc1ccccc1OC (configuration not stated) [Moguisteine] | 15.3 ± 2.3
Clc1ccc2c(c1)CCc1cccnc1C2=C1CCNCC1 [Desloratadine] | 28
NC(=O)C(c1ccccc1)(c1ccccc1)[C@@H]1CCN(CCc2ccc3c(c2)CCO3)C1 [Darifenacin HBr] | 23.2 ± 7.2

SMILES | day of extracellular matrix detachment from plate
CC(C)/N=c1\cc2n(-c3ccc(Cl)cc3)c3ccccc3nc-2cc1Nc1ccc(Cl)cc1 [Clofazimine] | 13
C[C@@H]1O[C@@H](OC[C@H]2O[C@@H](Oc3c(-c4ccc(O)c(O)c4)oc4cc(O)cc(O)c4c3=O)[C@H](O)[C@@H](O)[C@@H]2O)[C@H](O)[C@H](O)[C@H]1O [Rutin] | 18.3 ± 8.1
CNC[C@H](O)[C@@H](O)[C@H](O)[C@H](O)CO [Meglumine] | 12
O=C(O)COCCN1CCN(C(c2ccccc2)c2ccc(Cl)cc2)CC1 (configuration not stated) [Cetirizine DiHCl] | 10.3 ± 1.1
Cc1cccc(CN2CCN(C(c3ccccc3)c3ccc(Cl)cc3)CC2)c1 (configuration not stated) [Meclizine 2HCl] | 12
OCCOCCN1CCN(C(c2ccccc2)c2ccc(Cl)cc2)CC1 (configuration not stated) [Hydroxyzine 2HCl] | 18
C#C[C@]1(O)CC[C@H]2[C@@H]3CCC4=CC(=O)CC[C@@H]4[C@H]3C(=C)C[C@@]21CC [Etonogestrel] | 20
CC(C)Oc1ccc(-c2nc(-c3cccc4c3CC[C@@H]4NCCO)no2)cc1C#N [Ozanimod (RPC1063)] | 16.3 ± 1.1
Cc1cccc(Nc2ccncc2S(=O)(=O)NC(=O)NC(C)C)c1 [Torsemide] | 15.7 ± 6.3
CN1CCN2c3ccccc3Cc3ccccc3C2C1 (configuration not stated) [Mianserin HCl] | 9.67 ± 1.1
CN1CCN2c3ncccc3Cc3ccccc3C2C1 (configuration not stated) [Mirtazapine] | 12
NC1=NCC2c3ccccc3Cc3ccccc3N12 (configuration not stated) [Epinastine HCl] | 13
C=C[C@]1(C)C[C@@H](OC(=O)CSC(C)(C)CNC(=O)[C@H](N)C(C)C)[C@]2(C)[C@H](C)CC[C@]3(CCC(=O)[C@H]32)[C@@H](C)[C@@H]1O [Valnemulin HCl] | 19
C[C@]12CC[C@@H]3c4ccc(O)cc4CC[C@H]3[C@@H]1CC[C@@H]2OC(=O)CCC1CCCC1 [Estradiol Cypionate] | 13
C[C@@H]1COC(Nc2ccc3ncnc(Nc4ccc(OCc5nccs5)c(Cl)c4)c3c2)=N1 [Varlitinib] | 31
C[C@H](CCC(=O)O)[C@H]1CC[C@H]2[C@@H]3[C@H](O)C[C@@H]4C[C@H](O)CC[C@]4(C)[C@H]3CC[C@]12C [Chenodeoxycholic Acid] | 15.7 ± 6.3
C[C@H](CCC(=O)O)[C@H]1CC[C@H]2[C@@H]3CC[C@@H]4C[C@H](O)CC[C@]4(C)[C@H]3CC[C@]12C [Lithocholic acid] | 15.3 ± 2.3
C[C@H](CCC(=O)O)[C@H]1CC[C@H]2[C@@H]3[C@@H](O)C[C@@H]4C[C@H](O)CC[C@]4(C)[C@H]3CC[C@]12C [Ursodiol] | 10.3 ± 1.1
